Bioassay records (PubChem)
RORg inh: inhibitors of mouse ROR gamma transcriptional activity | P51450 | Drosophila S2 Gal4-RORgamma UAS-luciferase reporter, 20 h | Potency, µM (titrated, usually from 53.6 µM), without a hit: top-dose activity change, negative = inhibition, hits mostly inhibitors | actives 5.4% (n = 310,000) | AID 2551; also: nearly all actives have a fitted effect of over 60% in size
Target sequence (P51450 whole entry, looked up, the tested form may be a part): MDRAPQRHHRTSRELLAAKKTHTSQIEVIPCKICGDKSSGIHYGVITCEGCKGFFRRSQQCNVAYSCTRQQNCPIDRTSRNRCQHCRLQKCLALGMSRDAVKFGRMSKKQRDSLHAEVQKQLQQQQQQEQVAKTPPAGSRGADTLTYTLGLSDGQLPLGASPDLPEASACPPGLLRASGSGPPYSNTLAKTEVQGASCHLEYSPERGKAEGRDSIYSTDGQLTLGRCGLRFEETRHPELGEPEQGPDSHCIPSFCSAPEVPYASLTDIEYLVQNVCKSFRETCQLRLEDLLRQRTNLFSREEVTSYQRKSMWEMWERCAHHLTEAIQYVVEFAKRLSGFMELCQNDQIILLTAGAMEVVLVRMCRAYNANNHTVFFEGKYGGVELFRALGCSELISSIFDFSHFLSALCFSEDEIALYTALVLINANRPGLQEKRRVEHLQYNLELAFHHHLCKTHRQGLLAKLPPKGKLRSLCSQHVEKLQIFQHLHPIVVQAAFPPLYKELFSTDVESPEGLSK
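Stably transfected Drosophila Schneider cells are the test system, with ROR gamma fused to Gal4 and luciferase under UAS control; luminescence is read after 20 hr of 700 uM copper sulfate induction at ambient temperature.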
Gal4-VP16 FLuc: Gal4-VP16 reporter inhibition counter-screen; Drosophila S2 Gal4-VP16 UAS-luciferase, luminescence, 20 h; Potency, µM (top dose mostly 53.6 µM), without a hit: at the top dose activity, negative = inhibition, usual class: inhibitors; actives 3.5% (n = 310,000); AID 2546;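 also: Gal4-VP16 expression switched on by copper sulfate through the metallothionein promoter; nearly all actives have a fitted effect of over 50% in size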
TDP1 cell CPT: DT40-hTDP1 cell growth loss with CPT. actives 12% (n = 420,000). chicken DT40 Tdp1-/-;hTDP1 cells + 20 nM CPT, ATP luminescence, 48 h. Potency, µM (titrated, usually from 46.2 µM), for the others: top-dose activity change, negative = growth inhibition, usual class: inhibitors; also: nearly all actives have a fitted effect of over 55% in size
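Chicken DT40 Tdp1-/- cells stably complemented with human TDP1 were seeded at 400 cells/well in medium containing 20 nM camptothecin, exposed to pin-transferred compounds, and grown at 37 °C for at least 48 hr. Viability was read as ATP luminescence.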
TDP1 inh: blocks human tyrosyl-DNA phosphodiesterase 1; Q9NUW8; recombinant TDP1, AlphaScreen DNA substrate cleavage; Potency, µM (titrated, usually from 130 µM), for the others: top-dose activity change, negative = inhibition, most hits filed as inhibitors; actives 0.28% (n = 350,000); also: nearly all actives have a fitted effect of over 40% in size
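Enzyme-compound mixtures sat 15 min at room temperature, followed by a 5 min reaction with 15 nM final substrate and 10 min with AlphaScreen beads. Recombinant human Tdp1 was used at 1 nM final.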
DT40 TDP1 no CPT: qHTS for Inhibitors of human tyrosyl-DNA phosphodiesterase 1 (TDP1): qHTS in cells in absence of CPT | DT40 Tdp1-/- hTDP1 cells, no CPT, ATP luminescence, 48 h | Potency, µM (top dose mostly 46.2 µM), for inactives: at the highest dose activity change, negative = growth inhibition, hits mostly inhibitors | actives 15% (n = 420,000); also: nearly all actives have a fitted effect of over 55% in size
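Camptothecin absent (DMSO only). Human TDP1-complemented DT40 knockout cells, 400 cells/well, 37 °C for minimum 48 hr; ATP measured via CellTiter-Glo, 30 min dark incubation, luminescence.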
Active calls of the source: *; ? = inconclusive; nt = no result shown; [ ] = another dose, or the depositor's remark. Rows were chosen to be rich in hits. Some 19% of all compounds tested hit in one or more screens of this group. Calls follow the shape of the dose curve; as a rule, active = well fitted curve in the direction sought with a large enough effect; inconclusive = small, poorly fitted or top-dose-only effect, or another doubt; inactive = no such curve, though single readings can be large; an effect the other way counts as inactive or inconclusive. % is scaled to controls: 0 for no effect and ±100 for the full control effect; potency is read from the fitted curve at half-maximal effect.

SMILES | RORg inh | Gal4-VP16 FLuc | TDP1 cell CPT | TDP1 inh | DT40 TDP1 no CPT
C=CC[C@@H](CC(=O)N[C@@H](CO)Cc1ccccc1)C(=O)N[C@@H](COC(=O)[C@@H](CC=C)Cc1ccc(F)cc1)Cc1ccccc1 | nt | nt | -19% | 2% | ?
CCC(C)[C@H](NC(=O)NCc1ccccc1Cl)C(=O)O (stereo not given in full) | -17% | -3% | -1% | 12% | 2%
S=C1SCN(Cc2cccs2)CN1Cc1cccs1 | nt | nt | ? | nt | 23µM*
Cc1ccc(C)c(NC(=O)COC(=O)c2cc(=O)c3ccccc3o2)c1 | nt | nt | -2% | -11% | -14%
COc1cc2c(cc1OC)CN(CC(=O)Nc1cccc(C(F)(F)F)c1)CC2 | 2% | -4% | -53% | nt | ?
Cc1ccccc1Nc1nn2c(=O)c3ccc(C(=O)NCC(C)c4ccccc4)cc3nc2s1 (stereo not given) | nt | nt | 15µM* | 8% | 15µM*
Cc1ccc(S(=O)(=O)N(C)[C@H]2C[C@H]3c4[nH]c5ccccc5c4CCN3C[C@H]2[C@H](C)O)cc1 | nt | nt | 21µM* | nt | ?
C=C(c1ccccc1Cl)[n+]1ccccc1 | -3%[1.91 µM] | -15% | 12µM* | nt | 7.3µM*
CCn1c(SCC(=O)NCc2cccs2)nnc1-c1cccs1 | -5% | -14% | -22% | 5% | -5%
O=[N+]([O-])c1cc([N+](=O)[O-])c(Oc2cc(F)cc(F)c2)cc1NN1CCCCC1 | nt | nt | 18µM* | 1% | -24%
CC(=O)Nc1ccc(Nc2ncc([N+](=O)[O-])c(Nc3ccc(NC(C)=O)cc3)n2)cc1 | 21% | -3% | ? | 3% | ?
CCOC(=O)c1cnc2ccc(OCC)cc2c1NCc1ccccc1OC | 13µM* | ? | 5.2µM* | 1% | 5.2µM*
c1ccc(NCCSc2nc3ccccc3s2)cc1 | nt | nt | -3% | nt | -2%
Cc1cnc(C)c(-c2cccc3c2OC(CNC(=O)C2(c4ccc(Cl)cc4)CC2)C3)n1 (stereo not given) | nt | nt | -14%[9.04 µM] | nt | 21µM*
COC(=O)[C@]12CCCCC=C1N(Cc1ccco1)C(=O)[C@H](CC(=O)N1CCN(C(=O)C3CC3)CC1)C2 | nt | nt | -2% | nt | -8%
O=C1C(Nc2ccccc2)=C/C(=N/S(=O)(=O)c2cccs2)c2ccccc21 | 4.5µM* | 5µM* | 2.9µM* | 12% | 4.6µM*
CCC(=O)Nc1ccccc1-c1nc2ccccc2n(CC(=O)c2ccc(Cl)cc2)c1=O | nt | nt | ? | -11% | ?
O=C1C=C(N2CCCCCC2)C2(CCCCC2)O1 | 9% | -2% | -1% | 0% | -14%
CC1(C)CC(=O)C2=C(C1)NC(Nc1nc3ccccc3o1)=NC2c1ccccn1 (stereo not given) | 3.5µM* | 1.1µM* | 0.73µM* | 5% | 0.82µM*
NC(=S)NCc1cccnc1 | -5% | -6% | -12% | nt | 27%
COC(=O)c1cc(NC(=O)CN(c2ccccc2)S(=O)(=O)N(C)C)ccc1Cl | nt | nt | ? | -3% | 23µM*
CCOc1cc2[nH]c(=S)n(CCOC)c(=O)c2cc1OCC | 2.8µM* | 8.9µM* | -3% | 9% | -14%
CCCCc1c(-c2ccccc2F)ncn1CCc1ccccc1OC | nt | nt | 26µM* | nt | 16µM*
CCOC(=O)N1CCc2c(sc(NCc3cc(OC)ccc3OC)c2C(=O)Nc2cc(OC)ccc2OC)C1 | nt | nt | ? | 9% | ?
CCC(C)n1cnc2c(c1=O)c1nc3ccccc3nc1n2Cc1ccc(OC)cc1 (stereo not given) | ? | -13% | ? | -2% | 15µM*
CCN(CC)C(=O)CSc1nnc(-c2ccc(O)cc2)n1CC1CCCO1 (stereo not given) | 20% | -4% | -30% | -1% | -5%
CC(CNC(=O)CC[C@H]1O[C@@H](n2ccc(=O)[nH]c2=O)[C@H](O)[C@@H]1O)c1ccccc1 (stereo not given in full) | nt | nt | 2% | nt | 8%
O=C(CCc1ccccc1)Nc1ccccc1OC(=O)c1ccccc1 | nt | nt | ? | nt | -24%
CC(=O)C[C@H]1c2cc(C(F)(F)F)ccc2S(=O)(=O)N1C1CCCCC1 | nt | nt | 16µM* | nt | 21µM*
O=c1[nH]cnc2nn(-c3ccccc3)nc12 | -1% | -2% | -16% | 6% | -2%
